Measured values from paper PMC8384837, “Expanding the binding specificity for RNA recognition by a PUF domain”.
Where a chain is given by its changes, count along the chain named.

Columns and labels:
Experiment in all cases: yeast three-hybrid, YBZ-1, SC-Leu-His + 0.5 mM 3-AT, 4 days
Conditions in all cases: tags: N-Gal4 AD-HA kept; label: inside an RPR1-promoter hybrid RNA with tandem MS2 sites; ssRNA
PUM1 PUF domain R5-TRY = PUM1 PUF domain R5-TRY (Homo sapiens, UniProt Q14671 828-1176, C1007T;Q1011Y)
Method in brief: (§1)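 Pumilio-1 PUF domain libraries, randomized at the three base-contacting residues of each repeat, were co-expressed with matching RNA elements from a centromeric plasmid in strain YBZ-1, which carries a LexA–MS2 coat fusion and a HIS3 reporter. Transformants grew for four days on SC-Leu (input) or on SC-Leu-His + 0.5 mM 3-AT (selection), and the repeat regions were PCR-amplified and Illumina-sequenced. The interaction score is the log change in variant frequency from input to selection. That logarithm is base 2, with a pseudocount of 1 where a variant was absent.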

PUM1 PUF domain R3-PFY = PUM1 PUF domain R3-PFY (Homo sapiens, UniProt Q14671 828-1176, C935P;R936F;Q939Y)
Method in brief: as §1

PUM1 PUF domain R6-AFR = molecular target: T1, PUM1 PUF domain R6-AFR (Homo sapiens, UniProt Q14671 828-1176, N1043A;Y1044F;Q1047R)
T1 sequence: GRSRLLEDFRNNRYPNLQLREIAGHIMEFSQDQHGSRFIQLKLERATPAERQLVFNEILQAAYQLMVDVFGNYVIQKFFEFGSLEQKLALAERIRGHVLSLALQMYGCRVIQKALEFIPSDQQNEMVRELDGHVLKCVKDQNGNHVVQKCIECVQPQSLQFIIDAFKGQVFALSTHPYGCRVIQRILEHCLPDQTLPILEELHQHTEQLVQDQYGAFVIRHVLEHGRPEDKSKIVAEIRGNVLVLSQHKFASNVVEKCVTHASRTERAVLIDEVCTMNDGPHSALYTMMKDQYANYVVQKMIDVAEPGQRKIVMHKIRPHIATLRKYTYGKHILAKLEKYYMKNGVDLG
Method in brief: as §1

PUM1 PUF domain R4-TRG = PUM1 PUF domain R4-TRG (Homo sapiens, UniProt Q14671 828-1176, N971T;H972R;Q975G)
Method in brief: as §1

PUM1 PUF domain R6-GYK = molecular target: T2, PUM1 PUF domain R6-GYK (Homo sapiens, UniProt Q14671 828-1176, N1043G;Q1047K)
T2 sequence: T1 sequence with A216G, F217Y, R220K
Method in brief: as §1

PUM1 PUF domain R6-NFL = molecular target: T3, PUM1 PUF domain R6-NFL (Homo sapiens, UniProt Q14671 828-1176, Y1044F;Q1047L)
T3 sequence: T1 sequence with A216N, R220L
Method in brief: as §1

PUM1 PUF domain R6-IYS = molecular target: T4, PUM1 PUF domain R6-IYS (Homo sapiens, UniProt Q14671 828-1176, N1043I;Q1047S)
T4 sequence: T1 sequence with A216I, F217Y, R220S
Method in brief: as §1

PUM1 PUF domain R4-WSS = PUM1 PUF domain R4-WSS (Homo sapiens, UniProt Q14671 828-1176, N971W;H972S;Q975S)
Sequence of PUM1 PUF domain R4-WSS (Q14671 828-1176 N971W/H972S/Q975S): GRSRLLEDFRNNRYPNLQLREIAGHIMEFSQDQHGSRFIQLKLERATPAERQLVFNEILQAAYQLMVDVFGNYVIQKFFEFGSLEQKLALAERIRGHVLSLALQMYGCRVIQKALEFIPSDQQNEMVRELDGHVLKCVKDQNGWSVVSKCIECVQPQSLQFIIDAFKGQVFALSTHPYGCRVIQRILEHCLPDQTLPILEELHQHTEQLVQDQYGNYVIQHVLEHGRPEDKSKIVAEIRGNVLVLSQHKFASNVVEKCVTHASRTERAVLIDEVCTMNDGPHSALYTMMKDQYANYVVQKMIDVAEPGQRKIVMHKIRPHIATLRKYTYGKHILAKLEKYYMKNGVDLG
Method in brief: as §1

PUM1 PUF domain R5-RRI = PUM1 PUF domain R5-RRI (Homo sapiens, UniProt Q14671 828-1176, C1007R;Q1011I)
Sequence of PUM1 PUF domain R5-RRI (Q14671 828-1176 C1007R/Q1011I): as the sequence (Q14671 828-1176 N971W/H972S/Q975S) above, with W144N, S145H, S148Q, C180R, Q184I counted along it
Method in brief: as §1

PUM1 PUF domain R4-CMI = PUM1 PUF domain R4-CMI (Homo sapiens, UniProt Q14671 828-1176, N971C;H972M;Q975I)
Method in brief: as §1

PUM1 PUF domain R7-KWN = PUM1 PUF domain R7-KWN (Homo sapiens, UniProt Q14671 828-1176, S1079K;N1080W;E1083N)
Method in brief: as §1

PUM1 PUF domain R1-RRQ = PUM1 PUF domain R1-RRQ (Homo sapiens, UniProt Q14671 828-1176, S863R)
Sequence of PUM1 PUF domain R1-RRQ (Q14671 828-1176 S863R): as the sequence (Q14671 828-1176 N971W/H972S/Q975S) above, with S36R, W144N, S145H, S148Q counted along it
Method in brief: as §1

PUM1 PUF domain R8-FYF = PUM1 PUF domain R8-FYF (Homo sapiens, UniProt Q14671 828-1176, N1122F;Q1126F)
Method in brief: as §1

PUM1 PUF domain R4-DHV = PUM1 PUF domain R4-DHV (Homo sapiens, UniProt Q14671 828-1176, N971D;Q975V)
Method in brief: as §1

PUM1 PUF domain R3-RPK = PUM1 PUF domain R3-RPK (Homo sapiens, UniProt Q14671 828-1176, C935R;R936P;Q939K)
Method in brief: as §1

PUM1 PUF domain R5-NAI = PUM1 PUF domain R5-NAI (Homo sapiens, UniProt Q14671 828-1176, C1007N;R1008A;Q1011I)
Method in brief: as §1

PUM1 PUF domain R5-RNL = PUM1 PUF domain R5-RNL (Homo sapiens, UniProt Q14671 828-1176, C1007R;R1008N;Q1011L)
Method in brief: as §1

Sequence: GGCUAGAACUAGUGGAUCCCCCGGCGCCCGGCGGCUCGAGCCCGGGUAAGUGUAAAUAGUCUGCAUGCCGCCGGGCGCCAUGCCUGCAGGUCGACUCUAGAAAACAUG
- binding signal (PUM1 PUF domain R5-TRY): 4.49 log2 enrichment (interaction score)
- binding signal (PUM1 PUF domain R3-PFY): 4.24 log2 enrichment (interaction score)
- binding signal (PUM1 PUF domain R6-AFR): 4.43 log2 enrichment (interaction score)
- binding signal (PUM1 PUF domain R4-TRG): 5.35 log2 enrichment (interaction score)
- binding signal (PUM1 PUF domain R6-GYK): 2.87 log2 enrichment (interaction score)
- binding signal (PUM1 PUF domain R6-NFL): 5.25 log2 enrichment (interaction score)
- binding signal (PUM1 PUF domain R6-IYS): 2.42 log2 enrichment (interaction score)
- binding signal (PUM1 PUF domain R4-WSS): 2.27 log2 enrichment (interaction score)
- binding signal (PUM1 PUF domain R5-RRI): 2.01 log2 enrichment (interaction score)
- binding signal (PUM1 PUF domain R4-CMI): 2.77 log2 enrichment (interaction score)

Sequence: GGCUAGAACUAGUGGAUCCCCCGGCGCCCGGCGGCUCGAGCCCGGGUAAGUCUAAAUAGUCUGCAUGCCGCCGGGCGCCAUGCCUGCAGGUCGACUCUAGAAAACAUG
- binding signal (PUM1 PUF domain R7-KWN): 5.98 log2 enrichment (interaction score)

Sequence: GGCUAGAACUAGUGGAUCCCCCGGCGCCCGGCGGCUCGAGCCCGGGUAAGUGUAAAUCGUCUGCAUGCCGCCGGGCGCCAUGCCUGCAGGUCGACUCUAGAAAACAUG
- binding signal (PUM1 PUF domain R1-RRQ): 5.5 log2 enrichment (interaction score)

Sequence: GGCUAGAACUAGUGGAUCCCCCGGCGCCCGGCGGCUCGAGCCCGGGUAAGCGUAAAUAGUCUGCAUGCCGCCGGGCGCCAUGCCUGCAGGUCGACUCUAGAAAACAUG
- binding signal (PUM1 PUF domain R8-FYF): 2.55 log2 enrichment (interaction score)

Sequence: GGCUAGAACUAGUGGAUCCCCCGGCGCCCGGCGGCUCGAGCCCGGGUAAGUGUAAAUGGUCUGCAUGCCGCCGGGCGCCAUGCCUGCAGGUCGACUCUAGAAAACAUG
- binding signal (PUM1 PUF domain R1-RRQ): 1.96 log2 enrichment (interaction score)

Sequence: GGCUAGAACUAGUGGAUCCCCCGGCGCCCGGCGGCUCGAGCCCGGGUAAGUGUACAUAGUCUGCAUGCCGCCGGGCGCCAUGCCUGCAGGUCGACUCUAGAAAACAUG
- binding signal (PUM1 PUF domain R4-DHV): 5.75 log2 enrichment (interaction score)
- binding signal (PUM1 PUF domain R4-WSS): 2 log2 enrichment (interaction score)

Sequence: GGCUAGAACUAGUGGAUCCCCCGGCGCCCGGCGGCUCGAGCCCGGGUAAGUGUAAUUAGUCUGCAUGCCGCCGGGCGCCAUGCCUGCAGGUCGACUCUAGAAAACAUG
- binding signal (PUM1 PUF domain R3-RPK): 4.23 log2 enrichment (interaction score)

Sequence: GGCUAGAACUAGUGGAUCCCCCGGCGCCCGGCGGCUCGAGCCCGGGUAAGUGUUAAUAGUCUGCAUGCCGCCGGGCGCCAUGCCUGCAGGUCGACUCUAGAAAACAUG
- binding signal (PUM1 PUF domain R5-NAI): 3.43 log2 enrichment (interaction score)
- binding signal (PUM1 PUF domain R5-RRI): 4.69 log2 enrichment (interaction score)
- binding signal (PUM1 PUF domain R5-RNL): 3.54 log2 enrichment (interaction score)
